# Tested on: HepG2
# Assay: GSK_TCMDC: Percent inhibition of human HepG2 cell line. Test compounds present at 10uM.
# Format: functional
row,Compound,Inhibition
1,Cc1ccc(Nc2ccnc3cc(-c4nccs4)ccc23)cc1C(O)c1ccccc1.Cl (stereo not drawn),23%
2,O=C(O)C(F)(F)F.OCCN1CCN(Cc2ccc(-c3ccc(-c4nc5ccccc5[nH]4)cc3)cc2)CC1,6%
3,O=C(/C=C/c1ccc(Cl)c(Cl)c1)NCCCCCN1CCC(c2cn[nH]c2-c2ccccc2)CC1,28%

# Source: ChEMBL document CHEMBL1157539, “Thousands of chemical starting points for antimalarial lead identification” (Nature, 2010)
